According to PubChem BioAssay (NCI):
About 79,000 compounds went through this panel and 15% of them were active in at least one assay; those are over-represented in the sample as a whole. The source made the active and inactive calls. No stated cut-off is given here; in the data, active means growth inhibition above about 70%; inactive means the rest.

Legend:
[1] = NCI Yeast Anticancer Drug Screen. Data for the rad50 strain (AID 155);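 further: 0% = growth of vehicle-only cultures of the same strain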; details: S. cerevisiae rad50 strain growth inhibition; at 50.0 µM; active compounds read high
In short: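 A DNA repair-deficient yeast mutant serves as the test organism; compound-induced growth inhibition is calculated against vehicle-treated cells.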

[2] = NCI Yeast Anticancer Drug Screen. Data for the mec2-1 strain (AID 157); details: S. cerevisiae mec2-1 strain, at 50.0 µM, active compounds read high
In short: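 Mutant yeast (mec2-1) grown with compound; growth inhibition relative to vehicle control reported.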

[3] = NCI Yeast Anticancer Drug Screen. Data for the sgs1 mgt1 strain (AID 161);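 further: 0% = growth of cultures given vehicle only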; details: S. cerevisiae sgs1 mgt1 strain, at 50.0 µM, active compounds read high
In short: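 Growth of a repair-deficient yeast mutant was monitored after compound treatment and expressed as inhibition relative to vehicle-treated cultures.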

[4] = NCI Yeast Anticancer Drug Screen. Data for the cln2 rad14 strain (AID 165);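 further: 0% = growth equal to vehicle treated cultures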; details: S. cerevisiae cln2 rad14 strain, at 50.0 µM, active compounds read high
In short: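 Readout is yeast growth inhibition versus vehicle-treated controls, using a strain with cln2 and rad14 alterations exposed to compound.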

[5] = NCI Yeast Anticancer Drug Screen. Data for the bub3 strain (AID 167); details: S. cerevisiae bub3 mutant strain, at 50.0 µM, active compounds read high
In short: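 Inhibition values come from growth of compound-treated mutant yeast normalised to vehicle-treated controls.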

[6] = NCI Yeast Anticancer Drug Screen. Data for the mlh1 rad18 strain (AID 175); details: S. cerevisiae mlh1 rad18 strain growth inhibition; at 50.0 µM; active compounds read high
In short: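 Genetically defined yeast (DNA repair-deficient) exposed to compounds; growth inhibition determined relative to vehicle.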

Measured: growth inhibition

O=C(NO)c1ccccc1O
inactive: [1] 27.2% | [2] 21% | [3] -14.8% | [4] 4.2% | [5] 8% | [6] 17.8%

C1=CCOCOC1
inactive: [1] -2.35% | [2] -24.4% | [3] -2.35% | [4] -8% | [5] -8.95% | [6] -38.1%

c1ccc(SSc2ccc3ccccc3c2)cc1
inactive: [1] 22.4% | [2] 39.1% | [3] 32.6% | [4] 24.6% | [5] 31.4% | [6] 28.3%

CC1(O)CC2C(CC1SCCO)C2(C)C (stereo unspecified)
inactive: [1] -30.4% | [2] -10.8% | [3] -42.1% | [4] -11.1% | [5] -56% | [6] -30.5%

CCC(=O)Nc1ccc(C)cc1C
inactive: [1] 23.7% | [2] 12.9% | [3] 9.8% | [4] 13.7% | [5] 2.6% | [6] 3.45%

Cc1ccc2[nH]c(C)c(C(=O)c3cccnc3)c2c1
inactive: [1] -7.55% | [2] 0.85% | [3] 13.2% | [4] -13.3% | [5] -18.6% | [6] -8.4%

CCOC(=O)c1cc(=O)[nH]c(N)n1
inactive: [1] -6.4% | [2] -10.8% | [3] -1.55% | [4] -38.2% | [5] 10.4% | [6] -4.15%

O=C(Oc1ccccc1)N1CCCSC1=S
inactive: [1] 19.4% | [2] -14.3% | [3] 5.35% | [4] 31.4% | [5] 16.2% | [6] 51.2%

COC(=O)C1=C(C(=O)OC)C(=Nc2ccccc2)c2ccccc2C1=O
active: [3] 74.2% | [6] 90.6%
inactive: [1] 46.8% | [2] 35.3% | [4] 8.2% | [5] 51.4%

Nc1c(S(=O)(=O)O)cc2cc(S(=O)(=O)O)ccc2c1N
inactive: [1] 9.9% | [2] -12.6% | [3] 6% | [4] -15.7% | [5] 17.8% | [6] 24.9%

CCOC(=O)Nc1ccc(F)cc1F
inactive: [1] -62.1% | [2] -10.6% | [3] -2.75% | [4] -10.5% | [5] 8.65% | [6] 14.4%

CCCC1OC(c2ccc(OC)cc2)OCC1CC (stereo unspecified)
inactive: [1] 2.65% | [2] 0.95% | [3] -0.3% | [4] -16.4% | [5] 30.9% | [6] -0.75%

COc1cccc(C2CC(C)=Nc3c(ccc4c3C(=O)c3ccccc3C4=O)N2)c1O (stereo unspecified)
inactive: [1] 1.2% | [2] 17.9% | [3] 24.6% | [4] 7.8% | [5] 11.8% | [6] 14.8%

Cn1c(=O)c2c(nc(N3CCOCC3)n2CCCNCC(O)c2ccc(O)c(O)c2)n(C)c1=O (stereo unspecified)
inactive: [1] -40.9% | [2] 4.3% | [3] -13.2% | [4] -29.9% | [5] -2.1% | [6] -21.6%

CC(C1CCCC1=O)C1CCCC1=O (stereo unspecified)
inactive: [1] -1.1% | [2] -17.8% | [3] -5.05% | [4] 5.35% | [5] -11.9% | [6] -10.4%

OC(Cc1ccccc1)c1ccccc1 (stereo unspecified)
inactive: [1] -21.9% | [2] -19.8% | [3] -24.8% | [4] 16.2% | [5] -5.15% | [6] 1.5%

CC(C)Oc1ccc(CCOC(=O)Nc2cccc3ccccc23)cc1
inactive: [1] -0.5% | [2] 0.85% | [3] 2% | [4] 6.65% | [5] 3.8% | [6] 9.5%

COC1(C)C=NCC(C)(C)NC(=O)C(C)(OC)C=NCC(C)(C)NC1=O (stereo unspecified)
inactive: [1] -12.4% | [2] -27.6% | [3] -29.4% | [4] -16.4% | [5] -21.6% | [6] -26.5%

CCOC(=O)C1CN(C)C(=O)C1=O (stereo unspecified)
inactive: [1] 17.2% | [2] -2.4% | [3] 16.6% | [4] 2.35% | [5] -0.05% | [6] 25.9%

C[C@H]1CCC2C(OC(=O)[C@@H]2CN(C)C)[C@]2(C)C(=O)C=CC12O (stereo partly specified)
inactive: [1] -24.5% | [2] -31.4% | [3] -10.3% | [4] 17.4% | [5] -6.95% | [6] -36%

CN(C)Cc1cc(C(=O)/C=C/c2ccc(Cl)cc2Cl)cc(CN(C)C)c1O
inactive: [1] 6.4% | [2] -12.8% | [3] 8.55% | [4] -51.4% | [5] 8.85% | [6] 13.8%

Clc1nc(C(Cl)Cl)nc2ccccc12
inactive: [1] 9.65% | [2] 10.8% | [3] 14.2% | [4] 2.9% | [5] 16.1% | [6] 12.4%

CC(=O)C1CC[C@@]2(C)C(CC[C@H]3[C@@H]4CCC[C@H]([C@H](C)O)[C@@]4(C)CC[C@@H]32)C1 (stereo partly specified)
inactive: [1] -16.9% | [2] 0.3% | [3] 2.9% | [4] 0.4% | [5] -5.5% | [6] -7.5%

C/C(=C\c1ccccc1)C(=O)C1C(c2ccccc2)CC(=O)C(C)C1c1ccccc1 (stereo unspecified)
inactive: [1] -3.65% | [2] -11.7% | [3] -27.3% | [4] -36.5% | [5] -0.5% | [6] 2.35%

OCc1cc2ccc3ccccc3c2[nH]1
inactive: [1] 25.3% | [2] 24.9% | [3] 47.9% | [4] 2.65% | [5] 25.5% | [6] 25.6%

C=C(C)c1nc(C#N)c(N)o1
inactive: [1] 33% | [2] 5.6% | [3] -13.4% | [4] 4.5% | [5] -37.8% | [6] -33.4%

O=C1c2ccccc2C(=O)N1CCc1ccccc1
inactive: [1] -12.1% | [2] 7% | [3] -6.9% | [4] -36% | [5] 16.6% | [6] 14.1%

CC12CC(=O)NC(=O)N1CCS2 (stereo unspecified)
inactive: [1] 3.7% | [2] 5.6% | [3] -1.85% | [4] -20.7% | [5] -13.7% | [6] -6.15%

CCNC(=O)c1ccccc1C(=O)c1ccccc1
inactive: [1] -4.55% | [2] 1.2% | [3] 6.55% | [4] 12.8% | [5] -0.75% | [6] 11.5%

CCCN(CCC#N)C(=S)Nc1ccc(C)c(C)c1
inactive: [1] -13.1% | [2] -54.7% | [3] -3.1% | [4] -7.5% | [5] -41.6% | [6] -27.9%

C=C(C)CNC(=S)N(N)c1ccc(OC)cc1
inactive: [1] 39.5% | [2] 9.75% | [3] 16.6% | [4] -2.2% | [5] 12.4% | [6] 36.1%

CN(C)Cc1cc(C(C)(C)C)cc(CNC2CCCCC2)c1O
inactive: [1] -2.9% | [2] -6.45% | [3] -26.9% | [4] -6.4% | [5] -24.4% | [6] 19.9%

O=C(Nc1nc2ncn(CC(COc3ccccc3)OC(=O)c3ccccc3)c2c(=O)[nH]1)c1ccccc1 (stereo unspecified)
inactive: [1] -9.85% | [2] 9.55% | [3] 6.5% | [4] 15.2% | [5] 12.2% | [6] -6.65%

CC1=NNC(=O)C1
inactive: [1] 4.65% | [2] -0.4% | [3] -8.1% | [4] -14.8% | [5] -3.2% | [6] 2.9%

Cc1cc(Br)cc(C)c1NC(=O)C(=O)CC(=O)c1sc(-n2nc(-c3ccccc3)cc2-c2ccccc2)nc1C
inactive: [1] 5.7% | [2] 1.75% | [3] -32.5% | [4] 28.5% | [5] 33.8% | [6] 15.7%

COC[C@@H](N=CN1CCc2cc(OC)c(OC)cc2C1)C(C)(C)C
inactive: [1] -31.2% | [2] -18.2% | [3] -14.6% | [4] 13% | [5] -11.3% | [6] -17%

COC1OC(CO)C(O)C(OCc2ccccc2)C1OCc1ccccc1 (stereo unspecified)
inactive: [1] -4.35% | [2] 0.5% | [3] -5.35% | [4] -10.3% | [5] -7.4% | [6] -19.3%

FC(F)(F)c1nn2c(c(-c3ccccc3)c(-c3ccccc3)c3ccccc32)c1C(F)(F)F
inactive: [1] 32.9% | [2] 11.2% | [3] 28.9% | [4] 25.6% | [5] -4.4% | [6] 31.8%

CC1(CO)CSC(Nc2ccc(Cl)c(Cl)c2)=N1 (stereo unspecified)
inactive: [1] 19.1% | [2] -12.9% | [3] 37.8% | [4] 32.5% | [5] 20.1% | [6] 19.1%

O=S(=O)(OCCCCCCCCCCOS(=O)(=O)c1ccc(Cl)cc1)c1ccc(Cl)cc1
inactive: [1] -7.6% | [2] -3.6% | [3] -3.6% | [4] 8.6% | [5] -5.3% | [6] -4.55%

C=C1C(=O)C23C(O)CC4C(C)(C)[C@@H](OC(C)=O)CCC4(C)[C@]2(O)CCC1[C@@H]3O (stereo partly specified)
active: [5] 70.5%
inactive: [1] 46.8% | [2] 48.9% | [3] 44.9% | [4] 40.1% | [6] 67%
